# Source: ChEMBL document CHEMBL1961873, “Compounds: GSK PKIS; Assays: Nanosyn kinase panel” (2012)
# Experiments:
# [1] = target: Sphingosine kinase 1 (Homo sapiens) (UniProt Q9NYA1); details: at 1 µM;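 further: mean SPHK1 inhibition value reported from the GSK PKIS kinase panel screen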
# [2] = target: T1, Sphingosine kinase 2 (Homo sapiens) (UniProt Q9NRA0); details: at 0.1 µM
# T1 sequence (whole entry): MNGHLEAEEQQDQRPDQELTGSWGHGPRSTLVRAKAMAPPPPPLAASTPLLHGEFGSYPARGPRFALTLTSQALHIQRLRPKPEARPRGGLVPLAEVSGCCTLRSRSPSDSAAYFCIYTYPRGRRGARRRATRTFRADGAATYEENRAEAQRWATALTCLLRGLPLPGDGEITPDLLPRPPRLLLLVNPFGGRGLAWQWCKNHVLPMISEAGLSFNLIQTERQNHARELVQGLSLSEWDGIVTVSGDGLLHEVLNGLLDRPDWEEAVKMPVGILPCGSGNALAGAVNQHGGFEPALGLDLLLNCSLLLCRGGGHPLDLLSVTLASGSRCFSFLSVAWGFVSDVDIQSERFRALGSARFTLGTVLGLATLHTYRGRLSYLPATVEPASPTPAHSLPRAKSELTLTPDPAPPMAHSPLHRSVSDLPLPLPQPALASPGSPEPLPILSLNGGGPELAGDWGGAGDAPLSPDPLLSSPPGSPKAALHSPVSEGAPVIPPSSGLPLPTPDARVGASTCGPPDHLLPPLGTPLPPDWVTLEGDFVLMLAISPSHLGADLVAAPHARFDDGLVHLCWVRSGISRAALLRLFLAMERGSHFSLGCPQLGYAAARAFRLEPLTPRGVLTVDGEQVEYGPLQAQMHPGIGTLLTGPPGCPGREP
# [3] = target: T1, Sphingosine kinase 2 (Homo sapiens); details: at 1 µM
# [4] = target: Casein kinase II subunit alpha (Homo sapiens) (UniProt P68400); details: at 0.1 µM
# Sequence of Casein kinase II subunit alpha (Homo sapiens) (P68400 whole entry, looked up): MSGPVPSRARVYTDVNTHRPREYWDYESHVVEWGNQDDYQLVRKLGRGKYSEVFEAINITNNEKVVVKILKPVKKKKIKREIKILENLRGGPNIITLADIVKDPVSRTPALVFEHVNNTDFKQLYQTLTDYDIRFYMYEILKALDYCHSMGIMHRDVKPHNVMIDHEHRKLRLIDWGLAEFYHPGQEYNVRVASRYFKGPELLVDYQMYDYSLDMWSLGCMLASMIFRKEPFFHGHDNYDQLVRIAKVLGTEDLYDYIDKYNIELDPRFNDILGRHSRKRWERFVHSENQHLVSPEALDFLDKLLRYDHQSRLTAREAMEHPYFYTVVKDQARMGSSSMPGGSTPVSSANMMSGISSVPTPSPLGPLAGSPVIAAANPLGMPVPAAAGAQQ
# [5] = target: Casein kinase II subunit alpha (Homo sapiens) (UniProt P68400); details: at 1 µM
# [6] = target: T2, Inhibitor of nuclear factor kappa-B kinase subunit alpha (Homo sapiens) (UniProt O15111); details: at 0.1 µM
# T2 sequence (whole entry): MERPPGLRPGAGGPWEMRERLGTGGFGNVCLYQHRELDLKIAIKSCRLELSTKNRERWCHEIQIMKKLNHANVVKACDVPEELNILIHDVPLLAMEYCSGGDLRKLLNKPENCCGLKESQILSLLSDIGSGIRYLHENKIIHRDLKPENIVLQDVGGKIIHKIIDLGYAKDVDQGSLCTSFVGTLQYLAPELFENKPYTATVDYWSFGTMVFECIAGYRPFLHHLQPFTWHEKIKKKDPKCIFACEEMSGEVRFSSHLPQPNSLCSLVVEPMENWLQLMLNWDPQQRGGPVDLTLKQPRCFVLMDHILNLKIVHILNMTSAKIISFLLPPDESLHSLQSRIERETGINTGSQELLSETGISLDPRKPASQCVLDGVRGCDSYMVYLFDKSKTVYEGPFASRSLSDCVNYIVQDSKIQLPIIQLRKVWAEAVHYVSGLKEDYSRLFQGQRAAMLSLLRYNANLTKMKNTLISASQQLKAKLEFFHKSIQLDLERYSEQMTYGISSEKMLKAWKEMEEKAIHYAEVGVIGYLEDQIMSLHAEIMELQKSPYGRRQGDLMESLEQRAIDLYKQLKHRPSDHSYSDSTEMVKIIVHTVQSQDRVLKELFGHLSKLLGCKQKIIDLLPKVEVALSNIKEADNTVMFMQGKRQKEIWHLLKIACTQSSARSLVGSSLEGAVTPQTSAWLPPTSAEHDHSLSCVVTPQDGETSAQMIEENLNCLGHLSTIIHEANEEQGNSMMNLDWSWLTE
# [7] = target: T2, Inhibitor of nuclear factor kappa-B kinase subunit alpha (Homo sapiens); details: at 1 µM
# [8] = target: T3, Inhibitor of nuclear factor kappa-B kinase subunit beta (Homo sapiens) (UniProt O14920); details: at 0.1 µM
# T3 sequence (whole entry): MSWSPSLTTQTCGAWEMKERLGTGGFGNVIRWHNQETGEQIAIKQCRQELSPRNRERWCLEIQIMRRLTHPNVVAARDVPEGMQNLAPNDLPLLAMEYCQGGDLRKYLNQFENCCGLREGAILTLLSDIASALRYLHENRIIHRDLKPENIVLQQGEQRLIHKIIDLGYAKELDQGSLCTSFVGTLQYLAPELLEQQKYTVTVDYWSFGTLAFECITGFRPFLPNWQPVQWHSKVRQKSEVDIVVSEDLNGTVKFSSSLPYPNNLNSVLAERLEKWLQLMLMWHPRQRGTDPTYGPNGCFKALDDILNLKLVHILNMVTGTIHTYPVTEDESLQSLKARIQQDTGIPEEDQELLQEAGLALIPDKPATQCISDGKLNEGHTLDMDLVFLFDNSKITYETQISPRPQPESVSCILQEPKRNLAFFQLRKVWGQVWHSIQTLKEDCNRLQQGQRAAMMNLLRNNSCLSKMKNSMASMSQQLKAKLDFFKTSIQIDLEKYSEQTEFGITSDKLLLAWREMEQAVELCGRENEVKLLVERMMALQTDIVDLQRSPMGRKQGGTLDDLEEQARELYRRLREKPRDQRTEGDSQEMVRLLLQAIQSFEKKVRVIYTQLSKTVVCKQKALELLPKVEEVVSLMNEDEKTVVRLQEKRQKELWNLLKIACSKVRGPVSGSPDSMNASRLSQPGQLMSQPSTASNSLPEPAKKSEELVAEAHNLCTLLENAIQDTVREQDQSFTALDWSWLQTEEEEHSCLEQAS
# [9] = target: T3, Inhibitor of nuclear factor kappa-B kinase subunit beta (Homo sapiens); details: at 1 µM
# [10] = target: T4, Inhibitor of nuclear factor kappa-B kinase subunit epsilon (Homo sapiens) (UniProt Q14164); details: at 0.1 µM;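 further: mean inhibition of IKKε reported, from the GSK PKIS dataset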
# T4 sequence (whole entry): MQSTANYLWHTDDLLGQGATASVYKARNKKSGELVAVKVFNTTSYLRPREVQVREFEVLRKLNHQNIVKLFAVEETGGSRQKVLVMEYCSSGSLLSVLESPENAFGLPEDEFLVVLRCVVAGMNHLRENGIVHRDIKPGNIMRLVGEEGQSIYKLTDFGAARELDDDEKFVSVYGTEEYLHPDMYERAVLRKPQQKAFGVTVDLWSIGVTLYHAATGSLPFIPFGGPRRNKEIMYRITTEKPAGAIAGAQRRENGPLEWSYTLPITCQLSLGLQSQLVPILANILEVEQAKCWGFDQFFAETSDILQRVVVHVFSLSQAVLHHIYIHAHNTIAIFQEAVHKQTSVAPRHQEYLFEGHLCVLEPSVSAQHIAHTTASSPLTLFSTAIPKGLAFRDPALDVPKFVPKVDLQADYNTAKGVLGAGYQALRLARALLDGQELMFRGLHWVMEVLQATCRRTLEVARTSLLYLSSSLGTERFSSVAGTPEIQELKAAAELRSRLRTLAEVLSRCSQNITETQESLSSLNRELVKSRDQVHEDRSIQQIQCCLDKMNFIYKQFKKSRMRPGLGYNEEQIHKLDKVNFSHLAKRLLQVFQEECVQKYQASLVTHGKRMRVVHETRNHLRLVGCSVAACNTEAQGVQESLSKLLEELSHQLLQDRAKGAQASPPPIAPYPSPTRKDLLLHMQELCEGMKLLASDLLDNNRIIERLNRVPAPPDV
# Sequence of Sphingosine kinase 1 (Homo sapiens) (Q9NYA1 whole entry): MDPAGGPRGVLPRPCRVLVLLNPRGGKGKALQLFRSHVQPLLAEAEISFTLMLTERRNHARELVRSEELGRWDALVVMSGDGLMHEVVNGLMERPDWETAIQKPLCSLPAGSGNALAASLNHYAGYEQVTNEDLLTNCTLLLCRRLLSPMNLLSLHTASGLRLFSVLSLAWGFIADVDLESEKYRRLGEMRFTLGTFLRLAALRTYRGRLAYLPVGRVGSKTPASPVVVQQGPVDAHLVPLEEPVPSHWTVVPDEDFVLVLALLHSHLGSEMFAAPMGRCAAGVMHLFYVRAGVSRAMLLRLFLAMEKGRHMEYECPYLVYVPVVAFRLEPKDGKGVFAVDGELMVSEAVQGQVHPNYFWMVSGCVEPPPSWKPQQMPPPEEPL
smiles,measurement,setting,value
CC(=O)Nc1cccc(C#Cc2cncnc2Nc2ccc(OCc3cccc(F)c3)c(Cl)c2)n1,inhibition,[1],0.51%
same,inhibition,[2],1.73%
same,inhibition,[3],-0.13%
same,inhibition,[4],2.14%
same,inhibition,[5],9.24%
same,inhibition,[6],2.26%
same,inhibition,[7],-1.99%
same,inhibition,[8],-3.08%
same,inhibition,[9],2.94%
same,inhibition,[10],2.95%
